Experimental findings from PubChem BioAssay (NCI) are described below.

Compounds without any hit were thinned out: in the full panel of roughly 83,000, 20% have a hit.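 Percent growth is the endpoint: 0 to 100 indicates growth inhibition (40 means 60% inhibition), 0 means no net growth, and negative values indicate cell death.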 Values without a mark were called inactive. Activity calls are given as the source filed them. The calls were made as follows: active = growth percent below 10; inactive = the rest.

Test systems include NCI-H23 lung; NCI-H226 lung; NCI-H322M lung; HOP-62 NSCLC; HOP-92 NSCLC; NCI-H522 lung; A549/ATCC NSCLC; 786-0 renal; COLO 205 colon; NCI-H460 lung.
Assay in all cases: NCI-60 one-dose screen, 48 h (100 = growth as untreated, 0 = no growth, -100 = all killed)
Conditions in all cases: 10 µM unless noted

On to `C[C@H]1[C@H](C)CC[C@]2(C(=O)OCCCC[P+](c3ccccc3)(c3ccccc3)c3ccccc3)CC[C@]3(C)C(=CC[C@@H]4[C@@]5(C)CC[C@H](OC(=O)C(Cl)Cl)C(C)(C)[C@@H]5CC[C@]43C)[C@H]12`, for which the growth in the experiment on NCI-H23 lung is -48.3% (active); in the experiment on NCI-H226 lung it was -78.8% (active); in the experiment with NCI-H322M lung it was -10.6% (active); with HOP-62 NSCLC, -65% (active); with HOP-92 NSCLC, -70.1% (active); in the experiment on NCI-H522 lung, -55% (active). The growth in the experiment with A549/ATCC NSCLC is -41.9% (active); in the experiment on 786-0 renal, -83.5% (active); with COLO 205 colon, -84.9% (active).

Regarding `O=C(CCCC(=O)Nc1ccc(-n2nnc3cc(Cl)c(Cl)cc32)cc1)Nc1ccc(-n2nnc3cc(Cl)c(Cl)cc32)cc1`, the growth with NCI-H23 lung is 40.2%; in the experiment with NCI-H226 lung, 49.9%; in the experiment on NCI-H322M lung it was 59.9%; in the experiment with HOP-62 NSCLC, 28%; with HOP-92 NSCLC, 77.6%; in the experiment with NCI-H522 lung it was 37.4%. Besides, the growth in the experiment on A549/ATCC NSCLC is 34%; in the experiment on 786-0 renal it was 49.6%; with COLO 205 colon, 72.2%.

With `CCCCC1=c2c([nH]c3ccc(OC)cc23)=NC2C=CC=NC12` (stereo unspecified), the growth with NCI-H23 lung was 81.4%; with NCI-H226 lung it was 89.3%; in the experiment on NCI-H322M lung it was 86.1%; in the experiment with HOP-62 NSCLC, 90.8%; with HOP-92 NSCLC, 103%; in the experiment with NCI-H522 lung, 83.8%. Besides, the figures for the growth with A549/ATCC NSCLC, in the experiment on 786-0 renal and in the experiment on COLO 205 colon were 103%, 110% and 106%, respectively.

With `O=C1CC23OC4ON=C(Br)C4C2C(O)c2ccccc2N13` (stereo unspecified), the growth is 87.9% with NCI-H23 lung; 97.7% in the experiment with NCI-H226 lung; 96.8% in the experiment with NCI-H322M lung; 106% in the experiment with HOP-62 NSCLC; 107% with HOP-92 NSCLC; 79.6% with NCI-H522 lung. Moreover, the growth with A549/ATCC NSCLC was 103%; with 786-0 renal, 101%; in the experiment with COLO 205 colon it was 125%.

For `NS(=O)(=O)c1ccc(-n2nc(-c3ccccc3)ccc2=O)cc1`, the growth in the experiment with NCI-H23 lung is 101%; with NCI-H226 lung it was 100%; with NCI-H322M lung it was 115%; with HOP-62 NSCLC, 102%; with HOP-92 NSCLC, 97.1%; in the experiment on NCI-H522 lung, 89.9%. Also, the growth in the experiment with A549/ATCC NSCLC is 112%; with 786-0 renal it was 93.8%; in the experiment with COLO 205 colon, 125%.

For `COc1cc(NCC(=O)Nc2cc(Nc3ccc(C)cc3)ncn2)c(Cl)c(OC)c1Cl`, the growth in the experiment on NCI-H23 lung was 91.7%; in the experiment on NCI-H226 lung it was 85.4%; in the experiment with NCI-H322M lung it was 84.8%; in the experiment on HOP-62 NSCLC, 87%; in the experiment on HOP-92 NSCLC, 78.7%; in the experiment with NCI-H522 lung it was 74.1%. For the same compound, the results for the growth in the experiment on A549/ATCC NSCLC, in the experiment with 786-0 renal and in the experiment on COLO 205 colon were 80.1%, 96.7% and 85.8%, respectively.

Regarding `C/C(=N\NC(=O)c1ccncc1)c1ccc(N)cc1`, the growth in the experiment with NCI-H23 lung was 101%; in the experiment on NCI-H226 lung it was 102%; with NCI-H322M lung, 91.5%; in the experiment on HOP-62 NSCLC, 95.8%; in the experiment on HOP-92 NSCLC, 80.6%; with NCI-H522 lung, 75.4%. The growth with A549/ATCC NSCLC is 90.6%; in the experiment on 786-0 renal it was 99%; in the experiment on COLO 205 colon, 117%.

With `N#CCNc1ccc(C(=O)O)cc1`, the growth in the experiment on NCI-H23 lung is 101%; with NCI-H226 lung, 95.3%; in the experiment with NCI-H322M lung, 114%; in the experiment with HOP-62 NSCLC, 98.3%; with HOP-92 NSCLC, 94%; in the experiment with NCI-H522 lung, 90.4%. Besides, the results for the growth with A549/ATCC NSCLC, with 786-0 renal and in the experiment on COLO 205 colon were 87%, 104% and 110%, respectively.

`COc1ccc(C(=S)c2cc(OC)c(OC)c(OC)c2)cc1OC(=O)CCl`: the growth with NCI-H23 lung was 31.4%; in the experiment with NCI-H226 lung, 103%; with NCI-H322M lung it was 42.4%; with HOP-62 NSCLC, 30.9%; in the experiment on HOP-92 NSCLC it was 54.8%; with NCI-H522 lung, 12.9%. In addition, the growth in the experiment with A549/ATCC NSCLC was 21.2%; in the experiment on 786-0 renal it was 27.4%; with COLO 205 colon, 16.7%.

With `C1=CC2=CC=C3C=CC=C4C(c5nc6c7ccccc7c7ccccc7c6[nH]5)=CC(=C1)C2C34` (stereo unspecified), the growth in the experiment with NCI-H23 lung is 98.1%; in the experiment with NCI-H226 lung, 23.8%; in the experiment on NCI-H322M lung it was 90.9%; in the experiment on HOP-62 NSCLC it was 68.7%; in the experiment with HOP-92 NSCLC it was 72.9%; in the experiment on NCI-H522 lung, 82.5%. In addition, the growth in the experiment with A549/ATCC NSCLC was 89.7%; with 786-0 renal it was 98.2%; in the experiment with COLO 205 colon it was 120%.

For `COc1cc(/C=C/C(=O)c2cccs2)ccc1OCc1ccc(Cl)nc1`, the growth with NCI-H23 lung was 77.5%; in the experiment with NCI-H226 lung it was 86.8%; in the experiment with NCI-H322M lung it was 85.9%; in the experiment on HOP-62 NSCLC, 102%; in the experiment with HOP-92 NSCLC, 85.2%; with NCI-H522 lung, 86.1%. The growth was 99% in the experiment on A549/ATCC NSCLC, 75.3% in the experiment on 786-0 renal and 98.1% in the experiment on COLO 205 colon.

With `Cc1nccc2c3ccc(OCc4cn(-c5ccc(Br)cc5)nn4)cc3n(CC(C)C)c12`, the growth was 40.1% in the experiment on NCI-H23 lung; 90.6% in the experiment on NCI-H322M lung; 65.8% in the experiment on HOP-62 NSCLC; 44.3% in the experiment with NCI-H460 lung; 16.4% in the experiment on HOP-92 NSCLC; 26.5% in the experiment with NCI-H522 lung. Besides, the values for the growth in the experiment on A549/ATCC NSCLC, in the experiment with 786-0 renal and in the experiment on COLO 205 colon were 41.1%, 28.5% and 15.1%, respectively.

On to `COC1=CC2C=C(C3N(c4ccccc4)NC(=O)[C@@H]4CCCN34)C(=O)NC2C=C1` (stereo partly specified), for which the growth in the experiment with NCI-H23 lung was 89.7%; with NCI-H322M lung it was 93.5%; with HOP-62 NSCLC, 93.1%; with NCI-H460 lung it was 110%; in the experiment with HOP-92 NSCLC it was 124%; in the experiment with NCI-H522 lung it was 87.6%. The growth was 107% in the experiment with A549/ATCC NSCLC, 99.5% in the experiment on 786-0 renal and 111% in the experiment on COLO 205 colon.

Take `CC1CCCN(CCCCCOc2ccc3oc4ccccc4c(=O)c3c2)C1` (stereo unspecified): the growth was 75% with NCI-H23 lung; 76.9% in the experiment on NCI-H322M lung; 91.3% in the experiment with HOP-62 NSCLC; 75.5% in the experiment on NCI-H460 lung; 90.2% in the experiment on HOP-92 NSCLC; 67.4% with NCI-H522 lung. Moreover, the results for the growth with A549/ATCC NSCLC, in the experiment with 786-0 renal and with COLO 205 colon were 68.7%, 69.8% and 36.1%, respectively.
